Results on 8 compounds are retold here after PubChem BioAssay (NCI).

This is part of a sample that, as a whole, favours compounds with a hit. Of some 83,000 tested, about 20% had one in any assay.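 Cell lines were cultured in 96-well plates, exposed to a single compound concentration, and assessed for percent growth 48 hours later.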 A number with no mark means an inactive call. Active and inactive are the calls of the source. How the source made its calls: active means growth percent below 10; inactive means the rest.

Some test systems named below: NCI-H23 lung; NCI-H226 lung; NCI-H322M lung; HOP-62 NSCLC; NCI-H460 lung; HOP-92 NSCLC; NCI-H522 lung; A549/ATCC NSCLC; 786-0 renal; COLO 205 colon; DU-145 prostate; K-562 leukemia; MALME-3M melanoma; MDA-MB-231 breast; RXF 393 renal; SF-268 CNS; SF-295 CNS; SF-539 CNS; UACC-257 melanoma; M14 melanoma.
Assay in all cases: NCI-60 one-dose screen, 48 h (100 = growth as untreated, 0 = no growth, -100 = all killed)
Holding throughout (details): 10 µM unless noted

Take `N#C/C(=C\c1ccc(Br)cc1)c1cc2ccccc2[nH]1`: the growth with NCI-H23 lung was 92.1%; in the assay with NCI-H226 lung, 92.7%; in the assay on NCI-H322M lung, 91.6%; in the assay with HOP-62 NSCLC, 86.3%; in the assay on NCI-H460 lung it was 96.1%; in the assay on HOP-92 NSCLC it was 70.4%. For the same compound, the growth with NCI-H522 lung was 85%; with A549/ATCC NSCLC, 101%; with 786-0 renal, 93.3%; in the assay on COLO 205 colon, 105%; in the assay on DU-145 prostate it was 104%; in the assay with K-562 leukemia, 86.4%. Besides, the growth in the assay with MALME-3M melanoma was 99.3%; in the assay on MDA-MB-231 breast, 79.5%; in the assay with RXF 393 renal it was 115%; in the assay with SF-268 CNS, 102%; in the assay on SF-295 CNS it was 95.6%; in the assay on SF-539 CNS, 93.3%. Also, the figures for the growth in the assay with UACC-257 melanoma and with M14 melanoma were 100% and 101%, respectively.

For `CC1(C)OC(=O)C(=Cc2cccc(Br)c2)C(=O)O1`, the growth with NCI-H23 lung was 103%; in the assay on NCI-H226 lung, 96.2%; with NCI-H322M lung it was 113%; in the assay on HOP-62 NSCLC it was 88.1%; in the assay on NCI-H460 lung, 105%; in the assay on HOP-92 NSCLC, 85.8%. Further, the growth with NCI-H522 lung was 77.5%; in the assay on A549/ATCC NSCLC, 87.9%; with 786-0 renal, 109%; in the assay on COLO 205 colon it was 104%; with DU-145 prostate, 112%; in the assay with K-562 leukemia, 98.6%. In addition, the growth with MALME-3M melanoma is 108%; with MDA-MB-231 breast it was 107%; in the assay with RXF 393 renal, 96.4%; in the assay with SF-268 CNS, 102%; with SF-295 CNS it was 102%; in the assay on SF-539 CNS, 108%. The growth was 85.8% with UACC-257 melanoma and 109% in the assay on M14 melanoma.

Consider `COc1ccc2nc(SCC(=O)Nc3ccccc3C)[nH]c2c1`, for which the growth was 101% in the assay with NCI-H23 lung; 92.2% with NCI-H226 lung; 90% with NCI-H322M lung; 90% with HOP-62 NSCLC; 104% in the assay with NCI-H460 lung; 83.2% in the assay with HOP-92 NSCLC. For the same compound, the growth in the assay with NCI-H522 lung is 87.9%; in the assay on A549/ATCC NSCLC, 84%; in the assay with 786-0 renal, 99.9%; in the assay with COLO 205 colon, 113%; in the assay with DU-145 prostate it was 105%; in the assay with K-562 leukemia, 97.5%. Further, the growth in the assay on MALME-3M melanoma was 96.9%; in the assay on MDA-MB-231 breast, 98.6%; in the assay on RXF 393 renal it was 105%; with SF-268 CNS it was 102%; with SF-295 CNS, 93%; in the assay on SF-539 CNS, 101%. Moreover, the growth is 90% with UACC-257 melanoma and 101% in the assay with M14 melanoma.

Consider `COc1ccc(NC(=O)c2ccc(C(=O)Nc3ccc(OC)cc3OC)cc2)c(OC)c1`, for which the growth is 75.3% in the assay with NCI-H23 lung; 71.5% in the assay on NCI-H226 lung; 91.3% in the assay on NCI-H322M lung; 33.6% with HOP-62 NSCLC; 95.9% in the assay on NCI-H460 lung; -19.3% (active) in the assay on HOP-92 NSCLC. Besides, the growth with NCI-H522 lung is 76.4%; with A549/ATCC NSCLC, 85%; with 786-0 renal, 51.2%; with COLO 205 colon it was 115%; in the assay with DU-145 prostate, 94.6%; in the assay on K-562 leukemia, 110%. Moreover, the growth with MALME-3M melanoma is 84.5%; in the assay on MDA-MB-231 breast, 53.1%; in the assay with RXF 393 renal, 40.5%; in the assay with SF-268 CNS, 29.7%; in the assay on SF-295 CNS it was 57.3%; with SF-539 CNS it was 35.8%. For the same compound, the growth in the assay on UACC-257 melanoma was 90.6%; with M14 melanoma, 79.8%.

Consider `NS(=O)(=O)c1ccc(N/C=C/C(=O)c2cc3ccccc3oc2=O)cc1`, for which the growth in the assay on NCI-H23 lung is 88%; in the assay on NCI-H226 lung, 86.9%; in the assay with NCI-H322M lung, 92.9%; in the assay on HOP-62 NSCLC, 84.7%; in the assay with NCI-H460 lung it was 96.8%; in the assay on HOP-92 NSCLC, 76.1%. Further, the growth was 96.3% in the assay on NCI-H522 lung; 97.1% in the assay with A549/ATCC NSCLC; 96.1% in the assay on 786-0 renal; 102% in the assay with COLO 205 colon; 109% in the assay with DU-145 prostate; 94.8% with K-562 leukemia. Besides, the growth in the assay on MALME-3M melanoma is 85%; with MDA-MB-231 breast, 85.2%; with RXF 393 renal it was 102%; in the assay on SF-268 CNS, 95.5%; in the assay on SF-295 CNS, 103%; with SF-539 CNS, 93%. Also, the growth in the assay with UACC-257 melanoma is 110%; in the assay on M14 melanoma, 89.5%.

As for `CCOC(=O)c1c(C)c2c(n1C)CSc1cc(S(=O)(=O)c3ccccc3)c(=O)[nH]c1-2`, the growth was 21.7% [100 µM] in the assay with NCI-H23 lung; 24.3% [100 µM] with NCI-H226 lung; 28.1% [100 µM] in the assay with NCI-H322M lung; 57.5% [100 µM] in the assay with HOP-62 NSCLC; 9.02% [100 µM] (active) with NCI-H460 lung; 8.76% [100 µM] (active) in the assay on HOP-92 NSCLC. Moreover, the growth with NCI-H522 lung was 32% [100 µM]; in the assay on A549/ATCC NSCLC, 32.1% [100 µM]; in the assay on 786-0 renal, 31.4% [100 µM]; in the assay with COLO 205 colon it was -27.7% [100 µM] (active); with DU-145 prostate it was 25.8% [100 µM]; in the assay with K-562 leukemia, 31% [100 µM]. Further, the growth in the assay on MALME-3M melanoma was 73.2% [100 µM]; with MDA-MB-231 breast, 31.1% [100 µM]; in the assay with RXF 393 renal it was 44.3% [100 µM]; in the assay with SF-268 CNS, 40.5% [100 µM]; with SF-295 CNS, 27.2% [100 µM]; with SF-539 CNS, 28.9% [100 µM]. Also, the growth was 41.9% [100 µM] in the assay on UACC-257 melanoma and 23.7% [100 µM] in the assay on M14 melanoma.

`O=C(CCCCCCCCC(=O)N/N=C\c1cc(Cl)ccc1O)N/N=C\c1cc(Cl)ccc1O`: the growth in the assay with NCI-H23 lung is 47.9%; in the assay on NCI-H226 lung, 15.4%; in the assay on NCI-H322M lung it was 41.1%; in the assay on HOP-62 NSCLC it was 30.7%; in the assay on NCI-H460 lung, 7.22% (active); in the assay on HOP-92 NSCLC, 47.6%. The growth is 34.3% in the assay on NCI-H522 lung; 38.2% with A549/ATCC NSCLC; 16.3% with 786-0 renal; 36.9% in the assay with COLO 205 colon; 30.5% with DU-145 prostate; 23.7% in the assay with K-562 leukemia. Further, the growth with MALME-3M melanoma is 37.6%; in the assay with MDA-MB-231 breast, 37%; with RXF 393 renal, 46.7%; with SF-268 CNS, 28.3%; in the assay on SF-295 CNS, 21.9%; with SF-539 CNS, 15.6%. Further, the growth was 23.6% in the assay on UACC-257 melanoma and 17.7% in the assay with M14 melanoma.

Turning to `C=CC(=O)NCCOc1cccc(Nc2cc(NCCCNC(=O)C3CCC3)c(Br)cn2)c1`, the growth was -25.8% (active) in the assay with NCI-H23 lung; -14.1% (active) with NCI-H226 lung; -6.07% (active) in the assay with NCI-H322M lung; -22.4% (active) in the assay with HOP-62 NSCLC; -18% (active) with NCI-H460 lung; -28.5% (active) in the assay with HOP-92 NSCLC. Besides, the growth was -19.3% (active) in the assay with NCI-H522 lung; -16.7% (active) with A549/ATCC NSCLC; -35.7% (active) in the assay with 786-0 renal; -42.7% (active) in the assay with COLO 205 colon; 8.96% (active) with DU-145 prostate; 9.43% (active) in the assay on K-562 leukemia. Besides, the growth is -19% (active) in the assay with MALME-3M melanoma; -25.6% (active) with MDA-MB-231 breast; -77% (active) in the assay with RXF 393 renal; -25.3% (active) with SF-268 CNS; 2.75% (active) in the assay on SF-295 CNS; -58.3% (active) in the assay on SF-539 CNS. The results for the growth with UACC-257 melanoma and with M14 melanoma were -11.6% (active) and -18.7% (active), respectively.
